Measurements as given in PubChem BioAssay (NCI).
This is part of a sample that, as a whole, favours compounds with a hit. Of some 83,000 tested, about 20% had one in any assay.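 Cells were grown in 96-well plates and exposed to the test compound at a single concentration for 48 hours; results are reported as percent growth, with values below 10 considered active.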 Values without a mark were called inactive. Calls of active or inactive are those of the source.

The compounds below were run on HL-60(TB) leukemia (assay: NCI-60 one-dose screen, 48 h (100 = growth as untreated, 0 = no growth, -100 = all killed)). Conditions: 10 µM unless noted.
In the case of `NCCCOc1cc2ccccc2cc1C(=O)NCCCOc1cc2ccccc2cc1C(=O)Nc1ccc(Cl)cc1O`, the growth is reported as -62% (active). For `O=C(Nc1ccc(Br)cc1F)c1cc(Cl)ccc1O`, the growth was -42.4% (active). In the case of `Cc1ccccc1NC(=O)c1sc2nc(C)c(C(=O)/C=C/c3ccccc3)cc2c1N`, the growth is reported as 8.8% (active). Work on `NC(=S)N/N=C1\CCCC(C(F)(F)F)C1` (centres undefined) yielded a growth of 89%. With `N#CC1C(C#N)C2c3ccccc3C=CN2C1C(=O)c1ccc(Br)cc1` (centres undefined) the growth was 101%. For `CC(C)(C)c1cnc(CSc2cnc(NC(=O)C3CCNCC3)s2)o1`, the growth was -40.4% (active). For `N#CC1=C(c2ccc(Cl)cc2)Nc2c(c(-c3ccc(Cl)cc3)nn2-c2ccccc2)C12C(=O)Nc1ccc(Cl)cc12` (centres undefined), the growth was 15.2%. With `CC(C)(C)c1ccc(O)c(-c2ccccc2)c1` the growth was 0.4% (active). In the case of `CCOC(=O)C(=Cc1cccc(Br)c1)C(=O)OCC`, the growth is reported as -6.91% (active). For `COc1cccc2cc(-c3cc4ccccc4[nH]3)/c(=N/C(=S)Nc3ccccc3)oc12`, the growth was 101%. `Cc1cc(=O)[nH]c2c(C#N)cnn12` showed a growth of 106%. With `CC1(C)CC[C@]2(C(N)=O)CC[C@]3(C)C(=CC[C@@H]4[C@@]5(C)C/C(=C/c6cccnc6)C(=O)C(C)(C)[C@@H]5CC[C@]43C)[C@@H]2C1` the growth was -24.7% [100 µM] (active). `CCOc1cc(CCNS(=O)(=O)c2ccc(C)cc2)c(C(C)=O)cc1OCC` was tested, and the growth was 46.5% [100 µM]. With `CCCCn1c(=O)[nH]c(N)c(C(c2ccc(Cl)cc2)c2c(N)[nH]c(=O)n(CCCC)c2=O)c1=O` the growth was 13.2%.
